# Test results taken from PubChem BioAssay (Tox21).
# Results filed as inconclusive are left out. A number with no mark means an inactive call. Calls of active or inactive are those of the source. The call rests on the fitted dose curve; in most records, active means well fitted cell-killing curve with a large enough effect in the repeat runs; inconclusive means weak or mixed curves, or effect the other way; inactive means flat fitted curve, though single readings scatter.
# Assay: qHTS RealTime-Glo MT Cell Viability Assay in HEK293 cells - 40 hour (AID 1224874); further: nearly all actives have a fitted effect of over 50% in size
# Conditions: RealTime-Glo luminescence; max response: hits give low values
# Outline: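 Real-time viability in HEK293: signal arises when living cells convert a prosubstrate for NanoLuc in the medium, so luminescence tracks viable cell number. Compound (23 nL, DMSO) added 5 h post-seeding; kinetic reads at 0–40 h, 37 C.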
# On the % scale 0 is the no-effect control and ±100 the full control effect; potency means the concentration at half of the fitted maximal effect.
SMILES,max response [%],Potency
C#CCOC(C(=O)OCCN(C)C)(c1ccccc1)c1ccccc1,-21.3,
Brc1ccccc1,-2.8,
C[C@]12CC[C@H]3[C@@H](CCC4=CC(=O)CC[C@@H]43)[C@@H]1CC[C@@H]2OC(=O)CCC1CCCCC1,-18.6,
Cn1sc(Cl)cc1=O,-14,
CC(C)O.CC(C)O.OCCN(CCO)CCO.OCCN(CCO)CCO.[Ti],16.3,
c1ccoc1,-1.82,
O=C1c2ccccc2C(=O)C1C(=O)C(c1ccccc1)c1ccccc1,3.22,
NCC(CC(=O)O)c1ccc(Cl)cc1 (stereo not given),8.41,
CCOS(C)(=O)=O,-7.66,
O=C(NCc1cccnc1)Nc1ccc([N+](=O)[O-])cc1,,54.9 µM (active)
Cc1ccccc1CCl,-6.69,
ClCCCCBr,-9.07,
COP(=S)(OC)Oc1cc(Cl)c(I)cc1Cl,-19.9,
Nc1ccc([N+](=O)[O-])cc1[N+](=O)[O-],-23.5,
CN1C(=O)NC(=O)C(C)(C2=CCCCC2)C1=O (stereo not given),11.8,
O=C(CBr)Nc1ccc(Cl)cc1C(=O)c1ccccc1F,-13.4,
C=CC(=O)OCC(C)O (stereo not given),21.2,
CC1C(=O)C[C@]2(C(C)C)C[C@H]12 (stereo not given in full),9.37,

SMILES,max response [%],Potency
C=CCC1([C@H](C)CCC)C(=O)NC(=O)NC1=O,-11.9,
COc1cc(Cl)c(OC)cc1Cl,1.87,
CCCCCCCCCCOC(=O)c1ccccc1C(=O)OCCCCCCCCCC,0.334,
CCCN(CCC)c1c([N+](=O)[O-])cc(S(C)(=O)=O)cc1[N+](=O)[O-],,15.5 µM (active)
CCc1ccc(C(=O)NN(C(=O)c2cc(C)cc(C)c2)C(C)(C)C)cc1,-11.5,
Clc1cc(Cl)c(Cl)c(Cl)c1,-4.38,
CC(C)(OO)c1ccccc1,-0.0681,
Nc1ccc(N=Nc2ccc(-c3ccc(N=Nc4c(S(=O)(=O)O)cc5cc(S(=O)(=O)O)c(N=Nc6ccccc6)c(O)c5c4N)cc3)cc2)c(N)c1,23.2,
N#Cc1ccc(Cl)cc1,2.27,
CC(=O)C(C)(C)C,8.72,
C[N+](C)(C)CCCl,21.2,
CN1C[C@H](CNC(=O)OCc2ccccc2)C[C@@H]2c3cccc4c3c(cn4C)C[C@H]21,,23.9 µM (active)
CCOP(=S)(OCC)SCSCC,1.39,
O=C(O)COc1ccc(Cl)cc1,0.692,
ClCc1cccc(Cl)c1,-0.225,
COCC(C)N(C(=O)CCl)c1c(C)csc1C (stereo not given),17.2,
COC1=CC(=O)O[C@@H](CCc2ccccc2)C1,-25.1,
